The values that follow come from PubChem BioAssay AID2235 (The Scripps Research Institute Molecular Screening Center, 2010).

Out of some 320,000 compounds screened, about 2,800 (0.88%) were called active. This is one part of a sample in which actives are shown more often than they occur. A number with no mark means an inactive call.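 The calls were made as follows: active = inhibition above the mean inhibition of all tested compounds plus 3 SD, computed separately for each screening campaign (cut at about 15% in these data); inactive = the rest.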

For orientation: inhibition means the relative decrease from the control value, in per cent.

The target of the assay is Serine/threonine-protein phosphatase PP1-alpha catalytic subunit (Homo sapiens) (UniProt P62136). Description: PP1-alpha phosphatase inhibitors, primary screen, counter-screen for PP5 inhibitor project, biochemical, fluorescence, OMFP substrate, single point (AID 2235). The note with it: purified PP1alpha, at 6.7 µM, active compounds read high. (A counterscreen serves to expose hits that act by an unwanted route or on another target.)
Chain of Serine/threonine-protein phosphatase PP1-alpha catalytic subunit (Homo sapiens) (P62136 whole entry, looked up): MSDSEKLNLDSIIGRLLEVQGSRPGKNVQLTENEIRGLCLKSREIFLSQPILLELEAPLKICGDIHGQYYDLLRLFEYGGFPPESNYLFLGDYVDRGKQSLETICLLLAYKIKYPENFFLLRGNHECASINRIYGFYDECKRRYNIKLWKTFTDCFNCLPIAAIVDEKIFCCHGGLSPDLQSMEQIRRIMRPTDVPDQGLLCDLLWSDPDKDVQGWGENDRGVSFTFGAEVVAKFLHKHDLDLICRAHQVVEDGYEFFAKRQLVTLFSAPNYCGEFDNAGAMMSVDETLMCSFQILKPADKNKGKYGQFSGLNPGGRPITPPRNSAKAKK
With `CC1CCCCN1S(=O)(=O)c1ccc(S(=O)(=O)N(CC(=O)Nc2ccccc2)Cc2cccs2)cc1` (stereo unspecified), the inhibition is 3.05%.

Turning to `CCOc1ccccc1N1CN(Cc2ccccc2)CNC1=S`, the inhibition is -3.54%.

As to `C#CCOCCOCCOCCNc1nc(N2CCN(C(=O)CCCCCCCCCCNC(=O)[C@H](CCCCN)n3cc(C)nn3)CC2)nc(N2CCN(C(=O)CCCCCCCCCCNC(=O)[C@H](CO)n3cc(CCCSC)nn3)CC2)n1`, the inhibition is 64.8% (active).

Regarding `CC(c1nnc(SCC(=O)Nc2sccc2C#N)n1-c1ccc(Cl)cc1)N(C)C` (stereo unspecified), the inhibition is -0.51%.

For the compound `Cc1ccc(OCC(=O)Nc2ccc(-c3nnc(-c4ccco4)o3)cc2)cc1`, the inhibition was 24.5% (active).

Regarding `COC(=O)c1ccc(-c2c(-c3ccccc3)ncc3cc(OC)c(OC)cc23)cc1`, the inhibition is 1.2%.

In the case of `Cc1noc(/C=C/c2ccco2)c1S(=O)(=O)N1CCC(C(=O)Nc2ccc(Cl)cn2)CC1`, the inhibition is 0.73%.

For `COCCCNC(=O)C1CC(=O)N(CCc2ccccc2)C1` (stereo unspecified), the inhibition was 0.11%.

On to `Cc1cc(C(=O)OCC(=O)NCc2ccco2)c(C)n1-c1ccccc1`, for which the inhibition was -0.54%.

For `Nc1ncnc(Nc2cccc(Cl)c2Cl)n1`, the inhibition was -0.33%.

Turning to `CC(=O)Nc1ccc(NC(=O)CSc2nnc(COc3ccccc3C)n2CC2CCCO2)cc1` (stereo unspecified), the inhibition is 16.9% (active).

Take `CN(C)[C@@H]1C(=O)C(C(N)=O)=C(O)[C@@]2(O)C(=O)C3=C(O)c4c(O)ccc(Cl)c4[C@@H](O)[C@H]3C[C@@H]12`: the inhibition was 5.56%.

Turning to `CCOC(=O)C1=C(O)/C(=C/c2ccc(OCC(=O)Nc3ccc(C)cc3)cc2)N=C1C`, the inhibition was 15.1%.

As for `COc1ccc(NCCc2ccccn2)cc1`, the inhibition was 1.13%.

Take `CCN(c1ccccc1)S(=O)(=O)c1ccc(C(=O)Nc2nccs2)cc1`: the inhibition is 1.49%.

As to `COc1ccc(C(=O)c2c3ccc([N+](=O)[O-])cc3[n+]([O-])n2CCCN)cc1`, the inhibition is 5.14%.

Regarding `CCCCn1c(SCC(=O)N2CCCC2=O)nc2cc(S(N)(=O)=O)ccc21`, the inhibition was 2.2%.

With `CCC(C)N(C(=O)COC(=O)c1nc(Cl)ccc1Cl)C1CCS(=O)(=O)C1` (stereo unspecified), the inhibition is -0.12%.

As to `Cc1cc(-c2csc(N)n2)c(C)n1-c1ccccc1`, the inhibition was 25.1% (active).

Regarding `Cc1cc(NC(=O)OC(C)C)ccc1-c1ccc(NC(=O)OC(C)C)cc1C`, the inhibition was -5.37%.

On to `O=C1C2N=NN(CC(=O)N3N=C(c4cccc5ccccc45)CC3c3ccccc3)C2C(=O)N1c1ccccc1` (stereo unspecified), for which the inhibition was 30.5% (active).

Consider `COC(=O)Nc1ccc(S(=O)(=O)Nc2cc(OC)nc(OC)n2)cc1`, for which the inhibition was 0.14%.

Take `CCCNC(=O)c1ccc(N2CCC3(CC2)CC(c2ccc(Cl)cc2)=NO3)c([N+](=O)[O-])c1`: the inhibition is -4.68%.

For the compound `C/C(CC(O)(/C=N/O)c1ccccc1)=N\O` (stereo unspecified), the inhibition is 31.4% (active).

For `OCCN(Cc1ccccc1)Cc1ccc(Cl)cc1`, the inhibition is 5.28%.

Take `Cc1ccc(Nc2nc(CSc3nnnn3-c3ccccc3)cc(=O)[nH]2)cc1`: the inhibition is 37.6% (active).

Consider `Cc1ncc(CO)c(/C=N/NC(=O)c2cccc(S(=O)(=O)N3CCCC3)c2)c1O`, for which the inhibition was 2.87%.

As to `CCCN(CC(=O)Nc1ccc(OC)c(OC)c1)CC(=O)Nc1ccc(F)c(F)c1F`, the inhibition was -0.52%.

`Cc1cc2oc(=O)cc(CN3CCN(S(=O)(=O)c4cccs4)CC3)c2cc1C(C)C`: the inhibition was -3.33%.

As for `Cc1ccc(-c2cnc(NC(=O)CCC(=O)N(C)Cc3ccccc3)n2C)cc1`, the inhibition was -3.93%.

As for `Cc1cc(-c2csc(N)n2)c(C)n1Cc1ccccc1`, the inhibition was 14.8%.

In the case of `COC(=O)Cc1cc(=O)n(-c2nc3ccccc3s2)[nH]1`, the inhibition was 19.6% (active).

For `O=C(c1ccccc1)N1N=C(c2ccccc2O)CC1c1ccc(Br)cc1` (stereo unspecified), the inhibition is 6.46%.

As to `CCCCCCCCCCOC(=O)Cn1c(COc2cccc(OC)c2)[n+](C)c2ccccc21`, the inhibition was 33% (active).

`Nn1c(SCc2ccccc2)nnc1C1CCCCC1`: the inhibition is -2.09%.

For the compound `Cc1ccc(C(=O)NNC(=O)c2cccs2)cc1`, the inhibition was 3.43%.

Regarding `CCc1ccc(NC(=O)CSc2nnc(-c3cnccn3)n2Cc2ccco2)cc1`, the inhibition is 2.61%.

Take `CCOc1ccc(/C=C/C(=O)OCC(=O)c2ccccc2OC)cc1OC`: the inhibition was 23.7% (active).

On to `CN1CCN(c2ccc(CNS(=O)(=O)c3cccc(F)c3)cc2)CC1`, for which the inhibition is -3.01%.

Consider `Cc1ccc(S(=O)(=O)N2[C@@H](c3ccccc3F)C(C(=O)O)=CC[C@H]2c2ccc(Cl)cc2)cc1`, for which the inhibition is 4.64%.

Take `CCOC(=O)c1nn(-c2cccc(C)c2)cc1C(=O)c1ccccc1`: the inhibition was 1.33%.

For `COc1cc(NC(=O)CSc2nnc3ccc(-c4ccncc4)nn23)cc(OC)c1`, the inhibition is -2.13%.

On to `Cc1ccc(OCC(=O)NCCCNC(=O)c2ccco2)cc1C`, for which the inhibition is 2.4%.

Turning to `Cc1ccc2c(c1)NCC(C(=O)NC1CCC(C)CC1)O2` (stereo unspecified), the inhibition is -3.3%.

With `O=C1N=C(N2CCCC2)S/C1=C\c1cccc(Br)c1`, the inhibition is -0.89%.

Take `CCC(=O)N1CCN=C1SCc1ccc(F)cc1`: the inhibition is -1.6%.

Regarding `Cc1ccc(N(C(=O)c2ccc(CN3CCOCC3)o2)C(C(=O)NCCC(C)C)c2cccs2)c(C)c1` (stereo unspecified), the inhibition is -1.98%.

`CCOc1ccc(S(=O)(=O)NCc2ccc3c(c2)OCO3)cc1C`: the inhibition was 1.37%.

As for `CCNS(=O)(=O)c1ccc(NC(=O)Nc2cccc(C(F)(F)F)c2)cc1`, the inhibition is 34.2% (active).

`COC(=O)c1c(C)c(C)nc(N)c1C#N`: the inhibition is -0.85%.

With `COc1ccccc1NS(=O)(=O)N(C)C`, the inhibition is 6.89%.

Regarding `Cc1ccc(C)c(Cn2nnc3c(=O)[nH]c(C(=O)Nc4ccc(F)cc4)nc32)c1`, the inhibition was 46.5% (active).

Turning to `C=CCn1c(=NC(=O)c2ccc(S(=O)(=O)N3CCCC3)cc2)sc2cc(NC(C)=O)ccc21`, the inhibition is 21.1% (active).

Turning to `CC1(C)C2CC=C(/C=N/NC(=O)c3ccc(Cl)cc3)C1C2` (stereo unspecified), the inhibition was 0.59%.

For `Cc1ccc(NC(=O)CSc2nnc(COc3ccccc3C)o2)cc1`, the inhibition is -4.67%.

Regarding `O=C(O)C(c1ccccc1)N1C(=O)/C(=C\c2ccc(-c3cccc(Cl)c3)o2)SC1=S` (stereo unspecified), the inhibition is 18.4% (active).

`CCCCn1c(N)c(N(CCOC)C(=O)c2cccc(OCc3ccccc3)c2)c(=O)[nH]c1=O`: the inhibition was -1.96%.

Take `O=[N+]([O-])c1ccccc1/C=N/n1c(COc2ccccc2)n[nH]c1=S`: the inhibition was 19.8% (active).

In the case of `O=c1cc(O)nc(SCc2ccccc2Cl)[nH]1`, the inhibition was 3.47%.

As to `COc1ccc(C(=O)NC2(C(F)(F)F)NC(=O)N(CCCc3ccccc3)C2=O)c(OC)c1OC` (stereo unspecified), the inhibition is 1.31%.

As to `CCN(CC)c1ccc(NC(=O)CN2C(=O)NC3(CCc4ccccc43)C2=O)cc1` (stereo unspecified), the inhibition is 3.2%.

Take `COC(=O)C1=NNC2(c3ccc(C)cc3)C(=O)N(c3cccc(C)c3C)C(=O)C12` (stereo unspecified): the inhibition is 2.4%.

As to `CN1C(=O)/C(=C/c2ccc(C(=O)NC3CCCC3)cc2)Oc2ccccc21`, the inhibition is 1.1%.

As for `O=C(N/N=C/C=C/c1ccco1)c1cccs1`, the inhibition was -2.08%.

As for `Cc1cc(C)c(C(N)=O)c(Cl)n1`, the inhibition is -1.75%.

Consider `Cc1ccc(Oc2nc(-c3ccccn3)nc3ccccc23)cc1`, for which the inhibition was 17.4% (active).

Turning to `C#CCOCCOCCOCCNc1nc(N2CCN(C(=O)[C@H](C(C)C)n3cc(CCO)nn3)CC2)nc(N2CCN(C(=O)[C@H]([C@@H](C)CC)n3cc(CCCN=C(N)N)nn3)CC2)n1`, the inhibition is 0.22%.

In the case of `O=C(OCC1OC(Oc2ccc(O)cc2)C(O)C(O)C1O)c1ccccc1` (stereo unspecified), the inhibition was -5.64%.

For the compound `COCCNC(=O)C1CCN(C(=O)C2CC(=O)N(c3ccc(C)cc3)C2)CC1` (stereo unspecified), the inhibition was -0.32%.

With `Cc1cccc2cc(CN(C(=O)c3cccs3)c3ccccc3)c(=O)[nH]c12`, the inhibition is 1.24%.

Consider `CCCN(CCC)CCCNC(=O)CNC(=O)c1nn(-c2ccc(OC)cc2)c(=O)c2ccccc12`, for which the inhibition was -4.54%.

Turning to `CCOCCCNc1nc(-c2ccccc2)nc2ccccc12`, the inhibition is 3.36%.

For the compound `CC1CCCCN1S(=O)(=O)c1ccc(C(=O)Nc2nnc(-c3cccs3)o2)cc1` (stereo unspecified), the inhibition was 25.9% (active).

Regarding `CCOc1cc(C)ccc1OCc1nnc(SCC(=O)Nc2cccc(C(=O)O)c2)n1-c1ccccc1`, the inhibition was -6.28%.

Turning to `Cn1cnc(C(F)(F)F)c1-c1ccc([N+](=O)[O-])cc1`, the inhibition is -0.23%.

With `CC(=O)Nc1cccc(C(=O)OCC(=O)Nc2nnc(-c3ccccc3)o2)c1`, the inhibition is 0.85%.

As for `COC(C[C@@H](O)C[C@@H](O)[C@H](C)OCc1ccccc1)OC`, the inhibition is 0.46%.

`Cc1ccc2nc(SCC(=O)Nc3cccc4ccccc34)nc(=O)n2c1`: the inhibition was -4.71%.

For the compound `O=C(NC(=S)NC1CCS(=O)(=O)C1)c1cccc([N+](=O)[O-])c1` (stereo unspecified), the inhibition is -0.09%.

Turning to `Cc1ccc(C2=N/C(=C\c3ccc(OS(=O)(=O)c4ccc(C)cc4)cc3)C(=O)O2)cc1`, the inhibition is 0.93%.

As to `CCS(=O)(=O)N1Cc2ccccc2CC1C(=O)Nc1nc2ccc(F)cc2s1` (stereo unspecified), the inhibition is 3.36%.
